# Assay outcomes: PubChem, several laboratories
# Lmaj promast – inhibitors of Leishmania major promastigote growth | inhibition, % at 10 µM | Leishmania major promastigotes, resazurin fluorescence viability | hit rate 9% among 200,000 | AID 1063; in the data active = inhibition above about 50%;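 also: promastigotes grown with compound for 44 hours at 28 °C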
# WT yeast gro inh – growth inhibition of WT yeast, mitochondrial fusion screen. mitochondrial fusion phenotypic screen, WT strain. inhibition, % at 10 µM. hit rate 2.1% among 190,000; in the data active = inhibition above about 58%; tested in S. cerevisiae
# Calpain2 inh – inhibitors of pig calpain II; purified calpain II, fluorogenic peptide substrate, 30 min; inhibition, % at 16 µM; hit rate 0.37% among 220,000;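 active = inhibition above about 50%, limit read from the data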
# ROMK mod – modulates human ROMK potassium channel activity; Tet-inducible ROMK, thallium flux fluorescence; actives lie on both sides; B-score at 10 µM; hit rate 2% among 130,000; AID 1918;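 active = signal ratio slope over the read window, or its plate-corrected B-score, at least 3 SD from the plate mean, either direction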;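 also: B-score of the F/F0 ratio slope over 7 to 12 s after thallium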
# Cl transport mod – modulates chloride dependent transport by human KCC2; Q9H2X9; KCC2 cells, thallium flux FluoZin-2 fluorescence; B-score of Tl+ flux slope (higher = more flux/activation; lower = inhibition) at 10 µM; hit rate 2.2% among 190,000; AID 1456;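 active = thallium flux slope and its plate-corrected score both differing from the plate sample mean at a set confidence after two filtering rounds, in either direction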;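 also: slope of fluorescence scaled to starting intensity during 10 to 20 s after thallium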
# Target sequence (Q9H2X9 whole entry, looked up): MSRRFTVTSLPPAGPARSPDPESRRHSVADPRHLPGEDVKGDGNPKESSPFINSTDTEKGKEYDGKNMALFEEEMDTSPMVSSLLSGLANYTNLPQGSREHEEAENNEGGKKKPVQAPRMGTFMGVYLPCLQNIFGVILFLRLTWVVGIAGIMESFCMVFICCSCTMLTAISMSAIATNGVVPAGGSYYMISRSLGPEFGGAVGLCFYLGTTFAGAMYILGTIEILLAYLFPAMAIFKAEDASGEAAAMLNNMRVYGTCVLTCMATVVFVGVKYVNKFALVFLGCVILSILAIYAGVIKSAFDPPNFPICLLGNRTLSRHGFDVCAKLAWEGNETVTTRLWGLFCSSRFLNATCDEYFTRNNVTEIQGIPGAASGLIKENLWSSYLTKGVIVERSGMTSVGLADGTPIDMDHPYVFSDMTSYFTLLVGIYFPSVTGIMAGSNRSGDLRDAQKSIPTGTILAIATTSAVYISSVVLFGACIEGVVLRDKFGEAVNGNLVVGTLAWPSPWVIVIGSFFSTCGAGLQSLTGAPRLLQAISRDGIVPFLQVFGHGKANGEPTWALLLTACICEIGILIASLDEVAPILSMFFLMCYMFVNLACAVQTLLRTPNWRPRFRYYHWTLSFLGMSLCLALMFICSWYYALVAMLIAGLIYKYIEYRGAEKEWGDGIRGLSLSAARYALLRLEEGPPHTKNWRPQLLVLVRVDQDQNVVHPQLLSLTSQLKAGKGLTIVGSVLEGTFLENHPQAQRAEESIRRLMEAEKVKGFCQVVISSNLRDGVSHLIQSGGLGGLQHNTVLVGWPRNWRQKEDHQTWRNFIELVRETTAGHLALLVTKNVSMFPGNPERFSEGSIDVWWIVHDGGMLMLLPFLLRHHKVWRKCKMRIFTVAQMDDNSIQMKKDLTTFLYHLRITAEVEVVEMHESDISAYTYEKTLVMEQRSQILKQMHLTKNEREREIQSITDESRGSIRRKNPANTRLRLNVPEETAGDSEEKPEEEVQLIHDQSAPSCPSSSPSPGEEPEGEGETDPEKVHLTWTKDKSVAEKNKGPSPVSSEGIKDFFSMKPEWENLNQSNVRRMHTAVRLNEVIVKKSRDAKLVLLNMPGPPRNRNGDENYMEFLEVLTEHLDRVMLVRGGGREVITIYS
# A number is an active result; . = inactive; / = no result given. The list is not random: actives were taken first. Their share in the collection is about 12%.
SMILES,Lmaj promast,WT yeast gro inh,Calpain2 inh,ROMK mod,Cl transport mod
CC(CC1C(C#N)=C(N)SC(N)=C1C#N)c1ccccc1 (stereo not drawn),.,.,.,.,.
CCCCN(C)Cc1c(C)[nH]c2ccc(OCC)cc2c1=O,.,.,.,/,.
CCOC(=O)c1cc(C)n(-c2ccc(Cl)cc2)c1C,/,/,.,.,.
CCNC1=C(Cl)C(=O)c2ccccc2C1=O,.,.,50,.,.
Cc1ccc(NC(=O)NCC2CCN(Cc3cccc(Cl)c3)CC2)cc1Cl,87.1,81.7,.,.,.
CCCSc1nc2c(cnn2-c2ccccc2)c(=O)[nH]1,.,.,.,/,.
CCN(CC)P(=O)(Nc1cccc(C(F)(F)F)c1)c1ccc(N(C)C)cc1NC(=O)c1ccco1 (stereo not drawn),91.4,.,.,.,.
Cc1ccc(Cn2c(O)c(N=NC(=S)Nc3ccccc3F)c3ccccc32)cc1,96.6,.,.,.,.
CCCN1CCN(C(=O)Nc2ccc(C(=O)OCC)cc2)CC1,.,.,.,/,.
COCCN(C(=O)CCl)C(C(=O)NC1CCCCC1)c1ccccc1C (stereo not drawn),99,.,.,.,.
O=C(CSc1nncn1-c1ccccc1)Nc1cccc(S(=O)(=O)N2CCCCC2)c1,62.6,.,.,.,.
Cc1ccc(C2(C(F)(F)F)NC(=O)N3N=C4CCCCCN4C3=C2C#N)cc1 (stereo not drawn),.,.,.,.,.
Cc1ccc(/C=N/Nc2ccc3ccccc3n2)o1,63.5,.,.,.,.
Cc1ccc(Oc2cc(NC(=O)CCCn3nc([N+](=O)[O-])c(Cl)c3C)cc([N+](=O)[O-])c2)cc1,.,.,.,.,.
O=C(NCCN1CCCC1)c1ccccc1Cl,.,.,.,.,.
CCN(CC)c1ccc(/C=N/N(c2ccccc2)c2ccccc2)c(O)c1,.,.,.,/,.
Cc1ccsc1C1NC(=O)c2c(sc3c2CCN(C)C3)N1 (stereo not drawn),88.4,.,.,/,.
O=C(CCc1nc2ccccc2n1-c1ccccc1)NCCO,55.7,.,.,/,.
N=c1c2c(-c3ccccc3)c(-c3ccccc3)oc2ncn1CCN1CCOCC1,.,.,.,.,.
N#Cc1ccc(-c2ccc(F)cc2)nc1SCC(=O)Nc1sc2c(c1C#N)CCC2,.,.,.,/,.
CC(C)Cn1cc(F)c(=O)n(CC(C)C)c1=O,.,.,.,.,.
c1ccc(Cc2ccc(OCCCNC3CCCC3)cc2)cc1,100.2,.,.,.,.
CSC(=S)N/N=C/c1ccccc1,.,.,.,6.2,170
CN1C(=S)SC(N2OC3C(=O)N(c4ccccc4)C(=O)C3C2c2ccc(Cl)cc2)C1(C)C (stereo not drawn),.,.,.,/,.
CCOC(=O)c1c(-c2ccc(C)cc2)csc1NC(=O)CCN1CC(C)OC(C)C1 (stereo not drawn),98,.,.,/,.
SMILES,Lmaj promast,WT yeast gro inh,Calpain2 inh,ROMK mod,Cl transport mod
CC(C)CCNC(=O)CN(C(=O)CCC(=O)Nc1ccccn1)c1ccc(F)c(Cl)c1,95,.,.,.,.
COc1ccc2c(c1)C1=C(CC2)C(c2ccc(C)cc2)NC(=S)N1 (stereo not drawn),.,80,.,.,.
CCOc1cc(N2CCOCC2)c(OCC)cc1NC(C)C(=O)N1CCC(C)CC1 (stereo not drawn),.,.,.,/,.
Oc1ccc(/C=N/NC(=S)Nc2cccnc2)c(O)c1,84.3,.,.,.,.
C/C(CC(C)(C)C1CCCCC1)=N\NC(N)=S,100,.,.,.,.
Cc1cnc(CN2CCCC(C(=O)c3ccc4c5c(cccc35)CC4)C2)[nH]1 (stereo not drawn),99,.,.,.,.
CCCOc1ccccc1NC(=O)/C=C/C(N)=O,100.5,.,.,.,.
Cc1cc(NC(=O)CCN2CCC(C(N)=O)CC2)ccc1Br,82,.,.,.,.
O=C(CSc1nc2ccccc2n1Cc1ccccc1)N/N=C/c1ccco1,50,.,.,/,.
O=C(O)c1ccc2c(c1)C(=O)N(c1nccs1)C2=O,/,/,.,.,.
CCn1c(SCc2ccccc2Cl)nc2ccccc21,.,.,.,/,.
CCn1cc(S(=O)(=O)N2CCN(Cc3cccc(Cl)c3)CC2)cn1,.,.,.,.,.
CCN1C(=O)c2cccc3c(NC(=O)c4ccc(OC)c(OC)c4)ccc1c23,100,.,.,/,.
Nc1ccc([N+](=O)[O-])cc1C(=O)NNC(=O)c1ccco1,/,/,.,.,.
O=C(c1cc2ccccc2oc1=O)N(Cc1ccco1)C1CCS(=O)(=O)C1 (stereo not drawn),.,.,.,.,-4.7
COC(=O)/C(=C/c1ccco1)NC(=O)c1ccco1,80,.,.,.,.
Cc1ccc(C2NC(=NCc3ccccc3)Nc3nc(C)cc(=O)n32)cc1 (stereo not drawn),/,/,.,.,.
COc1ccccc1NCc1nnc(SCC(=O)N/N=C/c2ccco2)n1-c1ccc(Cl)cc1Cl,.,.,.,/,.
Cc1sc2nc(CSc3ccccc3)nc(N3CCC(C(N)=O)CC3)c2c1C,70.0,.,.,.,.
Cc1ccc2ccc(C(Nc3cccc(C(F)(F)F)c3)c3cccnc3)c(O)c2n1 (stereo not drawn),100.2,.,.,.,.
O=C(NCC1COc2ccccc2O1)C1CCC(CNc2c(N3CCCCC3)c(=O)c2=O)CC1 (stereo not drawn),.,.,.,/,.
COc1ccccc1/C=C(/CC(=O)NCc1ccc2c(c1)OCO2)c1nc2ccccc2s1,93.2,.,.,/,.
CC(=O)N1CC=C2C(C#N)=C(N)C(C#N)(C#N)C(C)C2C1 (stereo not drawn),.,.,.,.,.
COc1ccc(-c2nc(-c3ccccc3)c(-c3cc([N+](=O)[O-])ccc3C)[nH]2)cc1OC,65,.,.,.,.
COc1ccc(-c2cnnc(N/N=C/c3ccc(O)c(OC)c3)n2)cc1,53.6,.,.,/,.
SMILES,Lmaj promast,WT yeast gro inh,Calpain2 inh,ROMK mod,Cl transport mod
CCOC(=O)N1CCC(NS(=O)(=O)c2ccc3c(c2)OCC(=O)N3)CC1,.,.,.,/,.
Cn1c(/C(C#N)=C/C2CC=CCC2)nc2ccccc21 (stereo not drawn),79,.,.,/,.
Cc1cccc(C(C)(C)C)c1OCCN1CCCC1,.,.,.,.,.
O=C(c1ccccc1)C1CN(Cc2ccccc2)CCC1(O)c1ccccc1 (stereo not drawn),62,.,.,.,.
c1ccc(Oc2ccc(-c3ccnc4ncnn34)cc2)cc1,.,.,68,.,.
COc1cccc(-c2noc(-c3ccc(Br)o3)n2)c1,.,.,.,.,.
Cc1ccc(C(=O)Nc2ccccc2C(=O)N2CCCC2)cc1[N+](=O)[O-],57.5,.,.,/,.
COc1ccc(OC)c(S(=O)(=O)NCCc2csc(-c3cccnc3)n2)c1,/,/,.,.,.
Cc1cc(NC(=O)c2noc3c2CCc2ccccc2-3)no1,/,.,.,/,/
